Source: PubChem BioAssay AID1159580 (chemical genetic matrix, 2015)
“And” between values parts separate entries of the source, which are not always exact repeats. Equal values may be shown once. The whole screen tested about 5,500 compounds, of which about 2,000 (36%) were called active. Another 18% or so got no clear call; they are omitted. Rule as the data show it: active = normalized growth mostly below about 0.91 (no sharp cut-off); inconclusive = no clear call, values can overlap the other calls; inactive = mostly above about 0.92. The list shows a part of the results.

Assay: chemical genetic growth profiling, strain panel (AID 1159580);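 also: tested at 20 µM; growth read once vehicle control cultures reached saturation at 30 °C; 1 = growth at the plate median or of vehicle wells; lower values mean less growth of the strain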
Conditions: growth OD

Measured: normalized growth

CN(C)CCCN1c2ccccc2Sc2ccccc21
inactive: S. cerevisiae deletion strains, locus YJR075W, strain HOC1, active compounds read low 0.995 and 1 | S. cerevisiae deletion strains, locus YKL009W, strain mrt4, active compounds read low 1.02 | S. cerevisiae deletion strains, locus YKL068W, active compounds read low 1.01 | S. cerevisiae deletion strains, locus YKL085W, strain MDH1 (second series), active compounds read low 1 | S. cerevisiae deletion strains, locus YKL085W, strain MDH1, active compounds read low 1 | S. cerevisiae deletion strains, locus YKL160W, strain elf1, active compounds read low 1.04 | S. cerevisiae deletion strains, locus YKL190W, strain CNB1, active compounds read low 1 | S. cerevisiae deletion strains, locus YKR001C, strain vps1, active compounds read low 1.02 | S. cerevisiae deletion strains, locus YKR026C, strain gcn3, active compounds read low 0.989 | S. cerevisiae deletion strains, locus YKR091W, strain srl3, active compounds read low 0.984 | S. cerevisiae deletion strains, locus YLL001W, strain dnm1, active compounds read low 0.978 | S. cerevisiae deletion strains, locus YLL026W, active compounds read low 0.98 | S. cerevisiae deletion strains, locus YLL041C, strain sdh2, active compounds read low 0.99 | S. cerevisiae deletion strains, locus YLR027C, strain aat2, active compounds read low 0.999 | S. cerevisiae deletion strains, locus YLR039C, strain RIC1, active compounds read low 1.19 | S. cerevisiae deletion strains, locus YLR058C, strain SHM2, active compounds read low 1 | S. cerevisiae deletion strains, locus YLR102C, strain apc9, active compounds read low 1.01 | S. cerevisiae deletion strains, locus YLR113W, strain HOG1, active compounds read low 1.01 | S. cerevisiae deletion strains, locus YLR221C, strain rsa3, active compounds read low 0.992 | S. cerevisiae deletion strains, locus YLR258W, strain gsy2, active compounds read low 0.983 | S. cerevisiae deletion strains, locus YLR262C, strain YPT6 (second series), active compounds read low 1.01 | S. cerevisiae deletion strains, locus YLR262C, strain YPT6, active compounds read low 1.23 | S. cerevisiae deletion strains, locus YLR268W, strain sec22, active compounds read low 1.01 | S. cerevisiae deletion strains, locus YLR320W, strain mms22, active compounds read low 0.996 | S. cerevisiae deletion strains, locus YLR330W, strain CHS5, active compounds read low 1.01 | S. cerevisiae deletion strains, locus YLR342W, strain FKS1 (second series), active compounds read low 0.99 | S. cerevisiae deletion strains, locus YLR342W, strain FKS1, active compounds read low 0.977 | S. cerevisiae deletion strains, locus YLR357W, strain rsc2, active compounds read low 0.989 | S. cerevisiae deletion strains, locus YLR370C, strain arc18, active compounds read low 1 | S. cerevisiae deletion strains, locus YLR371W, strain rom2, active compounds read low 1.01 | S. cerevisiae deletion strains, locus YLR384C, strain iki3, active compounds read low 0.997 | S. cerevisiae deletion strains, locus YLR418C, strain cdc73, active compounds read low 0.988 | S. cerevisiae deletion strains, locus YML016C, strain PPZ1, active compounds read low 1.01 | S. cerevisiae deletion strains, locus YML032C, strain rad52, active compounds read low 1.01 | S. cerevisiae deletion strains, locus YML120C, strain ndi1, active compounds read low 0.99 | S. cerevisiae deletion strains, locus YML124C, strain tub3, active compounds read low 1.01 | S. cerevisiae deletion strains, locus YMR058W, strain fet3, active compounds read low 0.982 | S. cerevisiae deletion strains, locus YMR078C, strain ctf18, active compounds read low 1.01 | S. cerevisiae deletion strains, locus YMR125W, strain sto1, active compounds read low 0.947 | S. cerevisiae deletion strains, locus YMR129W, active compounds read low 1 | S. cerevisiae deletion strains, locus YMR205C, strain PFK2, active compounds read low 1 | S. cerevisiae deletion strains, locus YMR223W, strain ubp8, active compounds read low 0.999 | S. cerevisiae deletion strains, locus YMR231W, strain pep5, active compounds read low 0.986 | S. cerevisiae deletion strains, locus YMR263W, strain SAP30, active compounds read low 0.999 and 0.981 | S. cerevisiae deletion strains, locus YMR307W, strain GAS1, active compounds read low 1.03 and 1.02 | S. cerevisiae deletion strains, locus YNL067W, strain RPL9B, active compounds read low 0.988 | S. cerevisiae deletion strains, locus YNL071W, strain lat1, active compounds read low 0.996 | S. cerevisiae deletion strains, locus YNL128W, strain TEP1, active compounds read low 1.01 and 0.994 | S. cerevisiae deletion strains, locus YNL153C, strain GIM3, active compounds read low 1.09 | S. cerevisiae deletion strains, locus YNL175C, strain NOP13, active compounds read low 0.983 | S. cerevisiae deletion strains, locus YNL183C, strain NPR1, active compounds read low 0.965 | S. cerevisiae deletion strains, locus YNL209W, strain ssb2, active compounds read low 0.971 | S. cerevisiae deletion strains, locus YNL224C, strain SQS1, active compounds read low 1.01 | S. cerevisiae deletion strains, locus YNL233W, strain BNI4, active compounds read low 1.01 | S. cerevisiae deletion strains, locus YNL248C, strain rpa49, active compounds read low 0.976 | S. cerevisiae deletion strains, locus YNL250W, strain rad50, active compounds read low 1.01 | S. cerevisiae deletion strains, locus YNL271C, strain bni1, active compounds read low 1.01 | S. cerevisiae deletion strains, locus YNL298W, strain CLA4, active compounds read low 1 | S. cerevisiae deletion strains, locus YNL307C, strain MCK1, active compounds read low 1.02 | S. cerevisiae deletion strains, locus YNL322C, strain KRE1 (second series), active compounds read low 1.01 | S. cerevisiae deletion strains, locus YNL322C, strain KRE1, active compounds read low 1 and 0.958 | S. cerevisiae deletion strains, locus YNR049C, strain mso1, active compounds read low 0.996 | S. cerevisiae deletion strains, locus YNR052C, strain pop2, active compounds read low 1.01 | S. cerevisiae deletion strains, locus YOL006C, strain TOP1, active compounds read low 0.983 | S. cerevisiae deletion strains, locus YOL012C, strain htz1 0.964 | S. cerevisiae deletion strains, locus YOL147C, strain pex11, active compounds read low 1.01 | S. cerevisiae deletion strains, locus YOR001W, strain rrp6, active compounds read low 0.96 | S. cerevisiae deletion strains, locus YOR061W, strain CKA2, active compounds read low 1.01 | S. cerevisiae deletion strains, locus YOR069W, strain VPS5, active compounds read low 0.995 | S. cerevisiae deletion strains, locus YOR070C, strain gyp1, active compounds read low 0.986 | S. cerevisiae deletion strains, locus YOR080W, strain dia2, active compounds read low 1.01 | S. cerevisiae deletion strains, locus YOR083W, strain WHI5 (second series), active compounds read low 0.98 | S. cerevisiae deletion strains, locus YOR083W, strain WHI5, active compounds read low 0.971 | S. cerevisiae deletion strains, locus YOR106W, strain vam3, active compounds read low 0.968 | S. cerevisiae deletion strains, locus YOR136W, strain idh2, active compounds read low 1.02 | S. cerevisiae deletion strains, locus YOR144C, strain elg1, active compounds read low 1.01 | S. cerevisiae deletion strains, locus YOR184W, strain ser1, active compounds read low 1.08 | S. cerevisiae deletion strains, locus YOR231W, strain MKK1, active compounds read low 0.986 | S. cerevisiae deletion strains, locus YOR265W, strain rbl2, active compounds read low 1 | S. cerevisiae deletion strains, locus YOR270C, strain vph1, active compounds read low 0.898 | S. cerevisiae deletion strains, locus YOR290C, strain snf2, active compounds read low 1.01 | S. cerevisiae deletion strains, locus YOR316C, strain cot1, active compounds read low 1.02 | S. cerevisiae deletion strains, locus YPL051W, strain arl3, active compounds read low 1 | S. cerevisiae deletion strains, locus YPL055C, strain LGE1, active compounds read low 1.01 | S. cerevisiae deletion strains, locus YPL078C, strain atp4, active compounds read low 1.01 | S. cerevisiae deletion strains, locus YPL106C, strain sse1, active compounds read low 0.999 | S. cerevisiae deletion strains, locus YPL240C, strain hsp82, active compounds read low 0.985 | S. cerevisiae deletion strains, locus YPL241C, strain CIN2, active compounds read low 0.999 | S. cerevisiae deletion strains, locus YPL256C, strain CLN2, active compounds read low 1.01 | S. cerevisiae deletion strains, locus YPR119W, strain clb2, active compounds read low 1 | S. cerevisiae deletion strains, locus YPR141C, strain kar3, active compounds read low 1.01 | S. cerevisiae deletion strains, locus YPR163C, strain tif3, active compounds read low 1.01 | S. cerevisiae deletion strains, locus YPR167C, strain met16, active compounds read low 1.01 | S. cerevisiae deletion strains, strain wtn01, active compounds read low 1.02 | S. cerevisiae strains, strain wild type, active compounds read low 0.992
